From PubChem BioAssay (NCATS)
Results filed as inconclusive are left out. Rule as the data show it, unless noted: active = potency below about 10 µM; inactive = the rest.

Biological target: Lysosomal acid glucosylceramidase (Homo sapiens) (UniProt P04062)
Assay: Glucocerebrosidase-p2 (AID 348); also: potency is read from the fitted curve at half-maximal effect
Details: purified GBA, blue fluorogenic substrate, 40 min
In short: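 Normal human glucocerebrosidase (0.2 nM) with blue fluorogenic substrate (80 uM final) in citrate/phosphate pH 5.9 with 10mM sodium taurocholate, 0.01% tween-20; 40 min RT, NaOH/glycine stop; fluorescence Ex 365/Em 440; AC50 from a titration from 0.6 nM upwards.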

Sequence of Lysosomal acid glucosylceramidase (Homo sapiens) (P04062 whole entry, looked up): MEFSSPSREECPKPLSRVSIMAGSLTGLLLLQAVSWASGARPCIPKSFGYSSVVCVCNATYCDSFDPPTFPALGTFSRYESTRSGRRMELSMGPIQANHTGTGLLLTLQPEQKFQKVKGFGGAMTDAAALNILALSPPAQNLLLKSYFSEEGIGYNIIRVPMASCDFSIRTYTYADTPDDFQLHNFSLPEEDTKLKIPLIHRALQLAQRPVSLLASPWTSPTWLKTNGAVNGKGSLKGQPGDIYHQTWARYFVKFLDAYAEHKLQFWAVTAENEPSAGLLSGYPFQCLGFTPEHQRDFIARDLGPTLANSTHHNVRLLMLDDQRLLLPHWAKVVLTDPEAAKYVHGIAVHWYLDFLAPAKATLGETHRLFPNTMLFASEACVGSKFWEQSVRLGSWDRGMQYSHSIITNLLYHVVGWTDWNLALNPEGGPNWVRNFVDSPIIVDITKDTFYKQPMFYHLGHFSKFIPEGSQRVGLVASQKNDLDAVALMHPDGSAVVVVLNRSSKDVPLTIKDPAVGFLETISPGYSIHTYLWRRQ

Potency, inactive:
COc1ccccc1-c1nc(NCc2cccs2)c2ccccc2n1 > 11.4 µM, COc1ccc(CNc2ncncc2-c2ccoc2)c(OC)c1 > 11.4 µM, CCNc1ncc2nc(-c3cccs3)c(=O)n(C[C@H]3CCCO3)c2n1 > 11.4 µM, COc1ccccc1-c1nccc(NCc2cccnc2)n1 > 11.4 µM, CCNc1ncc2nc(C)c(=O)n(CCOC)c2n1 > 11.4 µM, c1ccc(CNc2nc(-c3ccoc3)nc3ccccc23)cc1 > 2.29 µM, c1csc(CNc2nc(-c3ccoc3)nc3ccccc23)c1 > 11.4 µM, N#Cc1cccc(-c2nc(NCc3cccs3)c3ccccc3n2)c1 > 11.4 µM, CN(Cc1ccco1)c1ncncc1-c1ccc2c(c1)OCO2 > 11.4 µM, CN(Cc1ccco1)c1ncncc1-c1cccnc1 > 11.4 µM, Cc1noc(C)c1-c1nc(N(C)C)c2ccccc2n1 > 11.4 µM, Cc1cnc(CNc2cc(-c3c(C)noc3C)ncn2)cn1 > 11.4 µM, CN(Cc1ccco1)c1nc(-c2ccc3c(c2)OCO3)nc2ccccc12 > 11.4 µM, N#Cc1cccc(-c2cncnc2NCCc2cnc[nH]2)c1 > 11.4 µM, O=c1c(-c2cccs2)nc2cncnc2n1-c1ccccc1 > 11.4 µM, COc1ccc(-c2nc3cnc(N4CCOCC4)nc3n(Cc3cccs3)c2=O)cc1 > 11.4 µM, COc1ccc2[nH]cc(CCNc3cc(-c4c(C)noc4C)ncn3)c2c1 > 11.4 µM, CS(=O)(=O)Nc1cccc(-c2cc(NCc3ccccc3)ncn2)c1 > 11.4 µM, COc1ccccc1-c1cncnc1NCc1ccccc1 > 11.4 µM, CCNc1ncc2nc(-c3cccs3)c(=O)n(-c3ccccc3)c2n1 > 11.4 µM, COc1cccc(-c2nccc(NCc3cnc(C)cn3)n2)c1 > 11.4 µM, COc1ccc(CNc2ncncc2-c2ccc(N(C)C)cc2)c(OC)c1 > 11.4 µM, CN(C)C(=O)c1ccc(-c2ccc3ncnc(NCCN4CCOCC4)c3c2)cc1 > 11.4 µM, COCCn1c(=O)c(-c2cccc(F)c2)nc2cncnc21 > 11.4 µM, Cc1noc(C)c1-c1nccc(Nc2ccc(F)cc2)n1 > 11.4 µM, COc1ccccc1-c1cc(Nc2ccn[nH]2)ncn1 > 11.4 µM, Cc1cnc(CNc2nc(-c3ccccc3Cl)nc3ccccc23)cn1 > 11.4 µM, CCNc1ncc2nc(-c3cccc(C#N)c3)c(=O)n(CCC#N)c2n1 > 11.4 µM, c1ccc(CNc2ccnc(-c3cccnc3)n2)cc1 > 11.4 µM, CN(C)C(=O)c1ccc(-c2cncnc2N(C)Cc2ccco2)cc1 > 11.4 µM, COc1ccccc1-c1cc(Nc2ccc(F)cc2)ncn1 > 11.4 µM, CN(C)c1nc(-c2ccccc2C(F)(F)F)nc2ccccc12 > 11.4 µM, COc1ccccc1-c1nc(N(C)Cc2ccco2)c2ccccc2n1 > 11.4 µM, COc1cccc(-c2cncnc2NCc2cccs2)c1 > 11.4 µM, c1ccc(Nc2ncncc2-c2ccoc2)cc1 > 11.4 µM, COc1ccccc1CNc1ccnc(-c2c(C)noc2C)n1 > 11.4 µM, COCCn1c(=O)cnc2cnc(N(C)C)nc21 > 11.4 µM, COc1ccc(CNc2ccnc(-c3cccnc3)n2)c(OC)c1 > 11.4 µM, Cc1cnc(CNc2ncnc3ccc(-c4ccc(C(=O)N(C)C)cc4)cc23)cn1 > 11.4 µM, COc1cccc(Cn2c(=O)cnc3cnc(Nc4ccccc4)nc32)c1 > 11.4 µM

Tested on: not listed separately
Assay: AP1 Signaling Pathway (AID 357; active = well fitted curve in either direction with a large enough effect, not every such curve was filed as active;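 also: ME-180 reporter cells stimulated with EGF at its EC50 level; % is scaled to controls: 0 for no effect and ±100 for the full control effect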)
Details: ME-180 (cervical carcinoma) AP-1-bla reporter, EGF-induced, beta-lactamase ratio, 5 h; at 7.69 µM (top of the series) unless noted
In short: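 Read-out was the 460nm/530nm emission ratio (excitation 405nm) after CCF4 loading for 2.5 hours at room temperature. Cells carried an AP-1-driven beta-lactamase reporter, were stimulated with EC50 EGF plus compound for 5 hours, and AC50 values came from titrations.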

Activity change, negative = inhibition, inactive:
COc1ccc(CNc2ncncc2-c2ccoc2)c(OC)c1 -9.49%, CCNc1ncc2nc(-c3cccs3)c(=O)n(C[C@H]3CCCO3)c2n1 9.48%, COc1ccccc1-c1nccc(NCc2cccnc2)n1 5.53%, CCNc1ncc2nc(C)c(=O)n(CCOC)c2n1 -1.39%, c1ccc(CNc2nc(-c3ccoc3)nc3ccccc23)cc1 -9.34%, c1csc(CNc2nc(-c3ccoc3)nc3ccccc23)c1 -9.82%, N#Cc1cccc(-c2nc(NCc3cccs3)c3ccccc3n2)c1 -7.71%, CN(Cc1ccco1)c1ncncc1-c1ccc2c(c1)OCO2 1.93%, CN(Cc1ccco1)c1ncncc1-c1cccnc1 1.77%, Cc1cnc(CNc2cc(-c3c(C)noc3C)ncn2)cn1 23.4%, CN(Cc1ccco1)c1nc(-c2ccc3c(c2)OCO3)nc2ccccc12 17%, N#Cc1cccc(-c2cncnc2NCCc2cnc[nH]2)c1 -12%, O=c1c(-c2cccs2)nc2cncnc2n1-c1ccccc1 -11.2%, COc1ccc(-c2nc3cnc(N4CCOCC4)nc3n(Cc3cccs3)c2=O)cc1 12.3%, COc1ccc2[nH]cc(CCNc3cc(-c4c(C)noc4C)ncn3)c2c1 8.05%, CS(=O)(=O)Nc1cccc(-c2cc(NCc3ccccc3)ncn2)c1 -7.54%, COc1ccccc1-c1cncnc1NCc1ccccc1 4.35%, CCNc1ncc2nc(-c3cccs3)c(=O)n(-c3ccccc3)c2n1 -0.879%, COc1cccc(-c2nccc(NCc3cnc(C)cn3)n2)c1 2.41%, COc1ccc(CNc2ncncc2-c2ccc(N(C)C)cc2)c(OC)c1 -8.89%, CN(C)C(=O)c1ccc(-c2ccc3ncnc(NCCN4CCOCC4)c3c2)cc1 -5.51%, COCCn1c(=O)c(-c2cccc(F)c2)nc2cncnc21 -16%, Cc1noc(C)c1-c1nccc(Nc2ccc(F)cc2)n1 -22.4%, COc1ccccc1-c1cc(Nc2ccn[nH]2)ncn1 -9.99%, CCNc1ncc2nc(-c3cccc(C#N)c3)c(=O)n(CCC#N)c2n1 12.8%, c1ccc(CNc2ccnc(-c3cccnc3)n2)cc1 -10.3%, CN(C)C(=O)c1ccc(-c2cncnc2N(C)Cc2ccco2)cc1 -9.99%, COc1ccccc1-c1nc(N(C)Cc2ccco2)c2ccccc2n1 27.9%, COc1cccc(-c2cncnc2NCc2cccs2)c1 -25%, c1ccc(Nc2ncncc2-c2ccoc2)cc1 -25%, COc1ccccc1CNc1ccnc(-c2c(C)noc2C)n1 18%, COCCn1c(=O)cnc2cnc(N(C)C)nc21 8.38%, COc1ccc(CNc2ccnc(-c3cccnc3)n2)c(OC)c1 -5.2%, COc1cccc(Cn2c(=O)cnc3cnc(Nc4ccccc4)nc32)c1 -26.5%
